Experiment [1] deals with SERPINA7 (gene 6906). Description: CCTE_GLTED_hTBG: CCTE's human Thyroxine-binding Globulin (TBG) Inhibition Assay, Great Lakes Toxicology and Ecology Division (GLTED) Lab (AID 2284343; active = hit-call score of the fitted dose curve at least 0.9, where 1 is the maximum;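 also: active chemicals lower fluorescence versus DMSO baseline by displacing probe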). In a few lines:
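Cell-free displacement of the fluorescent probe ANSA from human thyroxine-binding globulin after 2 h exposure. Read-out at ex 380/em 475 nm; DMSO baseline.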

Experiment [2] can be described thus: CCTE_Deisenroth_H295R-HTRF_384WELL_ESTRADIOL: CCTE's H295R-HTRF Assay Evaluation of Estradiol Concentration, Deisenroth Lab (AID 2284361). The note with it: actives raise or lower the signal. In a few lines:
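Estradiol secreted into medium by H295R adrenocortical cells, quantified by HTRF after 48 h dosing over a nine-point 0.001 - 100 uM final range; gain or loss versus DMSO. Parallel ATP-luminescence viability readout; n=5 experiments.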
A general note: In TR-FRET formats the signal depends on donor and acceptor labels being close together.

Experiment [3] can be described thus: CCTE_Deisenroth_H295R-HTRF_384WELL_TESTOSTERONE: CCTE's H295R-HTRF Assay Evaluation of Testosterone Concentration, Deisenroth Lab (AID 2284373). The conditions noted are these: actives raise or lower the signal. In a few lines: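 H295R cells were acclimated 24 h, then exposed 48 h to nine concentrations (0.001–100 uM final) in technical triplicate, n=5. Testosterone in conditioned medium was measured by HTRF (em 620/665 nm). Fitting was bidirectional versus DMSO; CellTiter-Glo viability ran on the same plates.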

Experiment [4] in a line: CCTE_Deisenroth_H295R-HTRF_384WELL_CTOX: Cytotoxicity Assessment in CCTE's H295R-HTRF Assay, Deisenroth Lab (AID 2284380; active = hit-call score of the fitted dose curve at least 0.9, where 1 is the maximum). An outline of the steps:
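Luminescent ATP viability readout (CellTiter-Glo 2.0), multiplexed on plates used for hormone sampling, after 48 h chemical exposure. Human H295R cells; final concentrations 0.001–100 uM in nine steps, technical triplicates, five experiments; DMSO baseline.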

Active and inactive are the calls of the source. The calls were made as follows, unless noted: active = hit-call score of the fitted dose curve at least 0.9, where 1 is the maximum; inactive = score below 0.9.

Usually AC50 stands for the midpoint of the concentration-response curve, whichever way the signal moves.

Turning to `O=C(O)Cn1c(=O)n(Cc2ccc(Br)cc2F)c(=O)c2ccc(Cl)cc21`, in experiment [1], the AC50 is 18.1 µM (active).
The same measure, in the same setting: the result for `CCCCCc1ccc(N)cc1` reads 29.9 µM (active).
Take `Clc1ccccc1C(c1ccccc1)(c1ccccc1)n1ccnc1`: the AC50 in experiment [2] was 0.129 µM (active); in experiment [3], 117 nM (active). Further, the molecule was classed as inactive in experiment [4].
In the same order, the values of `O=c1c(-c2ccc(O)cc2)coc2cc(O)cc(O)c12` are 21.6 µM (active), 6780 nM (active) and “inactive”.
Take `NC(=O)c1nc(-c2cccc(-c3cc(F)ccc3OCC(F)(F)C(F)(F)F)c2)n[nH]1`: the concentration at half-maximal activity (AC50) in experiment [1] is 3.35 µM (active).
With `CC(=O)N1CCN(c2ccc(OC[C@H]3CO[C@](Cn4ccnc4)(c4ccc(Cl)cc4Cl)O3)cc2)CC1`, the outcome in experiment [2] and in experiment [4] was inactive. Besides, in experiment [3], the concentration at half-maximal activity (AC50) was 947 nM (active).

The record behind these values is PubChem BioAssay (EPA / NIEHS).
